Source: PubChem BioAssay (NCATS)
Inconclusive results are not listed. Calls of active or inactive are those of the source. The call rests on the fitted dose curve; in most records, active means well fitted inhibition curve with a large enough effect; inconclusive means small, poorly fitted or top-dose-only effect; inactive means no such curve, though single readings can be large or run the other way.

Experiment: Tertiary RLuc qRT-PCR qHTS assay for Zika virus inhibitors (AID 1347169); further: nearly all actives have a fitted effect of over 55% in size
Conditions: infected Vero cells, reporter luminescence, 48-72 h; series mostly up to 45.9 µM
How it was run: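 Vero cells (1,000/well) infected with recombinant ZIKV-RLuc (Cambodian) at MOI 1-2 after compound addition, 48-72 hrs at 37 degrees C. Live-cell Renilla luciferase substrate added; luminescence read after 1-1.5 hrs.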
Potency means the concentration at half of the fitted maximal effect.

| Compound | Potency |
| --- | --- |
| O=C(Nc1ccc(-c2ccc(Cl)c(Cl)c2)cc1)C1=C(O)c2ccccc2S(=O)(=O)N1 | 26.2 µM (active) |
| O=C(O)c1cccc(-c2ccc(-c3cn(C(=O)N4CCCCC4Cc4ccccc4)nn3)cc2)c1 (stereo unspecified) | 2.62 µM (active) |
| CC(O)(C(=O)O)C1CCC2(C)C1CCC1(C)C2CCC2C3(C)CCC(O)C(C)(COC4OC(CO)C(O)C(O)C4O)C3CCC21C (stereo unspecified) | inactive |
| Cc1noc(-c2ccc(-c3ccc(CC(=O)O)cc3)cc2)c1NC(=O)O[C@H](C)c1ccccc1Cl | 14.7 µM (active) |
| CC1=C(C(=O)OC2CCCCC2)C(c2ccc([N+](=O)[O-])cc2)C2=C(CC(C)(C)CC2=O)N1 (stereo unspecified) | inactive |
| O=S(=O)(Nc1cc(Cl)c(Oc2cnc3ccccc3c2)c(Cl)c1)c1ccc(Cl)cc1Cl | 9.3 µM (active) |
| C=C1/C(=C/C=C2\CCC[C@]3(C)[C@@H]([C@H](C)/C=C/[C@@H](C)C(C)C)CC[C@@H]23)C[C@@H](O)C[C@@H]1O | 3.3 µM (active) |
| O=C(O)c1ccc(S(=O)(=O)N(Cc2ccc(OC(F)(F)F)cc2)c2ncc(C(F)(F)F)cc2Cl)cc1 | 18.6 µM (active) |
| CC(C)(C)Sc1c(CC(C)(C)C(=O)O)n(Cc2ccc(Cl)cc2)c2ccc(OCc3ccc4ccccc4n3)cc12 | 11.7 µM (active) |
| CCCCCCCOc1cc2c(cc1/C(C)=C/c1ccc(C(=O)O)cc1)C(C)(C)CCS2(=O)=O | 2.94 µM (active) |
| COc1cc(C(=O)O)ccc1NC(=O)C1NC(CC(C)(C)C)C(C#N)(c2ccc(Cl)cc2F)C1c1cccc(Cl)c1F (stereo unspecified) | 9.3 µM (active) |
